The full data set covers some 8,800 targets. This sample favours those with a hit. About 0.5% of all pairs of compound and target were hits. Values without a mark were called inactive.
How the values were obtained:
Assay in all cases: log2 fold change, soluble protein after heating vs DMSO (PISA); higher = thermal stabilisation; K562 lysate, 10 uM; active = over 0.2 and 3.5 SD of the protein, either way, in both replicates (recomputed)
vemurafenib = compound: CCCS(=O)(=O)Nc1ccc(F)c(C(=O)c2c[nH]c3ncc(-c4ccc(Cl)cc4)cc23)c1F [vemurafenib]
Method in brief: (§1)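 Quantification was by TMTpro 16plex LC-MS/MS with equalised channel sums, applied to the supernatant after 21,000xg for 90 min. Samples were crude K562 extract at 1 mg/mL protein in PBS pH 7.4 with 1 mM MgCl2, treated with 10 μM compound for 30 min, heated for 3 min across 48°C-58°C, pooled and brought to 0.5% NP-40 at 4°C. Values are log-two fold changes in thermal stability relative to solvent controls, from duplicates.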

[1] = compound: CCCS(=O)(=O)Nc1ccc(F)c(C(=O)c2c[nH]c3ncc(Cl)cc23)c1F
Method in brief: as §1

barasertib = compound: CCN(CCCOc1ccc2c(Nc3cc(CC(=O)Nc4cccc(F)c4)[nH]n3)ncnc2c1)CCOP(=O)(O)O [barasertib]
Method in brief: as §1

[2] = compound: CC[C@@H]1C(=O)N(C)c2cnc(Nc3ccc(C(=O)NC4CCN(C)CC4)cc3OC)nc2N1C1CCCC1
Method in brief: as §1

volasertib = compound: CC[C@@H]1C(=O)N(C)c2cnc(Nc3ccc(C(=O)N[C@H]4CC[C@H](N5CCN(CC6CC6)CC5)CC4)cc3OC)nc2N1C(C)C [volasertib]
Method in brief: as §1

[3] = compound: CCn1c(C(=O)N(C2CC2)C2CC2)cc2c3c(ncn3C)c(Nc3cc(C)n(C)n3)nc21
Method in brief: as §1

[4] = compound: CCn1cc(-c2ccnc3[nH]c(-c4cccc(CN(C)C)c4)cc23)c(-c2ccc(NC(=O)N(C)C)cc2)n1
Method in brief: as §1

[5] = compound: CN1CCC(CNc2ccc3ncc(-c4cccc(OC(F)(F)F)c4)n3n2)CC1
Method in brief: as §1

saracatinib = compound: CN1CCN(CCOc2cc(OC3CCOCC3)c3c(Nc4c(Cl)ccc5c4OCO5)ncnc3c2)CC1 [saracatinib]
Method in brief: as §1

sotrastaurin = compound: CN1CCN(c2nc(C3=C(c4c[nH]c5ccccc45)C(=O)NC3=O)c3ccccc3n2)CC1 [sotrastaurin]
Method in brief: as §1

alvocidib = compound: CN1CC[C@H](c2c(O)cc(O)c3c(=O)cc(-c4ccccc4Cl)oc23)[C@H](O)C1 [alvocidib]
Method in brief: as §1

Tubastatin A = compound: CN1CCc2c(c3ccccc3n2Cc2ccc(C(=O)NO)cc2)C1 [Tubastatin A]
Method in brief: as §1

[6] = compound: CNC(=O)C1=CC=CC=C1NC2=NC(=NC=C2Cl)NC3=C(C=C(C=C3)N4CCOCC4)OC
Method in brief: as §1

defactinib = compound: CNC(=O)c1ccc(Nc2ncc(C(F)(F)F)c(NCc3nccnc3N(C)S(C)(=O)=O)n2)cc1 [defactinib]
Method in brief: as §1

[7] = compound: CNc1nc(-c2ccc3c(N)n[nH]c3c2)cc(N2C[C@@H](C(=O)NC3CCCCC3)CC[C@H]2C)n1
Method in brief: as §1

encorafenib = compound: COC(=O)N[C@@H](C)CNc1nccc(-c2cn(C(C)C)nc2-c2cc(Cl)cc(NS(C)(=O)=O)c2F)n1 [encorafenib]
Method in brief: as §1

[8] = compound: COC(=O)[C@H](CCSC)NC(=O)C1=C(C=C(C=C1)NC[C@H](CS)N)C2=CC=CC=C2
Method in brief: as §1

alisertib = compound: COc1cc(Nc2ncc3c(n2)-c2ccc(Cl)cc2C(c2c(F)cccc2OC)=NC3)ccc1C(=O)O [alisertib]
Method in brief: as §1

[9] = compound: COc1cc2nc(-c3cc(F)ccc3O)nc(N[C@@H]3CNC[C@H]3C(C)(C)O)c2cc1OC
Method in brief: as §1

gefitinib = compound: COc1cc2ncnc(Nc3ccc(F)c(Cl)c3)c2cc1OCCCN1CCOCC1 [gefitinib]
Method in brief: as §1

UniProt P11142, sequence (P11142 whole entry, looked up): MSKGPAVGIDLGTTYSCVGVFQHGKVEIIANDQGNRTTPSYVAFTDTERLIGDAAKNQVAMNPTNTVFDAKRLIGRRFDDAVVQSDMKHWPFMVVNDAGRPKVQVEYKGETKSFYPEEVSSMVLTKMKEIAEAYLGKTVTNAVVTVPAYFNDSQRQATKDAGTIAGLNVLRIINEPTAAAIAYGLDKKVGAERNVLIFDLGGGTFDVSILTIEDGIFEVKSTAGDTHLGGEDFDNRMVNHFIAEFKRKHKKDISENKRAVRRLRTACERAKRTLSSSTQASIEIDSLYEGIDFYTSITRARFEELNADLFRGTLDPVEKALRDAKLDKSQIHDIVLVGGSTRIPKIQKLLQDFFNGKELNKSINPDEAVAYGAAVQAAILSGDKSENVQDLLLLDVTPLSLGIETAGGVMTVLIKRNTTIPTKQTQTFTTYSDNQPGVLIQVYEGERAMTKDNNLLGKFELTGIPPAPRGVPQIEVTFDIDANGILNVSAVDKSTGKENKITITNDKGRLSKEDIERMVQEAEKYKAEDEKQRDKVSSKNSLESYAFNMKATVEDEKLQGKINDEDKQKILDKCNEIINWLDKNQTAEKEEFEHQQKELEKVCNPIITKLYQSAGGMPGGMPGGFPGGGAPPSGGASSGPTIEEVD
UniProt P52272, sequence (P52272 whole entry, looked up): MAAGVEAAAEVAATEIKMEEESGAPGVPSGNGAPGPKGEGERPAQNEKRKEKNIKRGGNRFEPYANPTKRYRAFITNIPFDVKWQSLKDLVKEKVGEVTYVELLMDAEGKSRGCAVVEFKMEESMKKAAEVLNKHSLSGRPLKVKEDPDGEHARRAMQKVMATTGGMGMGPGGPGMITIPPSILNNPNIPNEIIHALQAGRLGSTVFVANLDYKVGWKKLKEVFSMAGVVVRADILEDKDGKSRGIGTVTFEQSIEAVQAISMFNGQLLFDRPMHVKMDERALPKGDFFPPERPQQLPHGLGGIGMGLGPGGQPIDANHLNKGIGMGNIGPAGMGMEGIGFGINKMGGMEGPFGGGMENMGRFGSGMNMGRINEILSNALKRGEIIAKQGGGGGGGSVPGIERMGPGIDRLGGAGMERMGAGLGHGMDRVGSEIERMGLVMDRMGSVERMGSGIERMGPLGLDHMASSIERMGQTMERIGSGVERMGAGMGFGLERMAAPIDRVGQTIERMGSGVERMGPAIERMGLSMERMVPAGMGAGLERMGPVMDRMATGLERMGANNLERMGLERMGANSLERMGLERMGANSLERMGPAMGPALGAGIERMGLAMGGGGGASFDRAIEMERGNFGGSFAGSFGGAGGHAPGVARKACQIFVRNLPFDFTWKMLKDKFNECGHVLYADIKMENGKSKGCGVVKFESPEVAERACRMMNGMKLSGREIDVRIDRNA
UniProt Q92769, sequence (Q92769 whole entry, looked up): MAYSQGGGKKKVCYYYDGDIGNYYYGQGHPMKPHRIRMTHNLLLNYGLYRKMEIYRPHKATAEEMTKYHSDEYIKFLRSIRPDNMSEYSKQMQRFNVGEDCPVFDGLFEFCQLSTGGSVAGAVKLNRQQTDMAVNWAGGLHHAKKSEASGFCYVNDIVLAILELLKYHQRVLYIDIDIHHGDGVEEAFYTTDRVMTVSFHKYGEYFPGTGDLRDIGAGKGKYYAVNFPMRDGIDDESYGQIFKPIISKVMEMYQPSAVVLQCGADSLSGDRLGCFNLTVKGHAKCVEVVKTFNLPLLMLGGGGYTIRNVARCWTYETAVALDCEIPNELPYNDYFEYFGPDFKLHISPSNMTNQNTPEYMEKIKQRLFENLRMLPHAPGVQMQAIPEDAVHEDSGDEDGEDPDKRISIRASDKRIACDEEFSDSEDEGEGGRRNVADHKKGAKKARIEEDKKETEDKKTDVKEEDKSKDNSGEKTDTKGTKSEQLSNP
UniProt P35914, sequence (P35914 whole entry, looked up): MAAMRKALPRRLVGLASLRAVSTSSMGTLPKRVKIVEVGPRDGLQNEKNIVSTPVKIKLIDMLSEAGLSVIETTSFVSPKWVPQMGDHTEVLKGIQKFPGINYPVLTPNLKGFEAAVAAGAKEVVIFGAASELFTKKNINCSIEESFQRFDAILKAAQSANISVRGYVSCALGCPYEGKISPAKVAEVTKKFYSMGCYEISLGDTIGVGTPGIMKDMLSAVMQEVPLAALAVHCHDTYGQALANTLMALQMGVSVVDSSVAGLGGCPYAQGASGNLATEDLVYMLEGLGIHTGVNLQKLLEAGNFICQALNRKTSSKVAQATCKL
UniProt P17096, sequence (P17096 whole entry, looked up): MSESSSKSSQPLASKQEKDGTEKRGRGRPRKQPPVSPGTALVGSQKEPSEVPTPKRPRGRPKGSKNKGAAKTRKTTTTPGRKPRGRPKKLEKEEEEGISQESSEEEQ
UniProt P49448, sequence (P49448 whole entry, looked up): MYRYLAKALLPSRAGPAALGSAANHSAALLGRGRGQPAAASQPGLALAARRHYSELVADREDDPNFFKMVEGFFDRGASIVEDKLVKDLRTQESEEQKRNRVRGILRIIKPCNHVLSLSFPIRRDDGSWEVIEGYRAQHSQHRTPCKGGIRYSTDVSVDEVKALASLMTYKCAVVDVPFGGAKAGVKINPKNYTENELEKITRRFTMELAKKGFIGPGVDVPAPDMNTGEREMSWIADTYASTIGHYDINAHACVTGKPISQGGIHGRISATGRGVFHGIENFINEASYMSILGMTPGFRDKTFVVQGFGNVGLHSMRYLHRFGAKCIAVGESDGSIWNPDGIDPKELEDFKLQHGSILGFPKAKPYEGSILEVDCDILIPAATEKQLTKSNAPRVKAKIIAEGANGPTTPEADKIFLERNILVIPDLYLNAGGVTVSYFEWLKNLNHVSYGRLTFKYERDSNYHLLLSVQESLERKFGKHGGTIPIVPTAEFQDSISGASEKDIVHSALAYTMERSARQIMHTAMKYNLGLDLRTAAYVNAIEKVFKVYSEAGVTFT
UniProt P32780, sequence (P32780 whole entry, looked up): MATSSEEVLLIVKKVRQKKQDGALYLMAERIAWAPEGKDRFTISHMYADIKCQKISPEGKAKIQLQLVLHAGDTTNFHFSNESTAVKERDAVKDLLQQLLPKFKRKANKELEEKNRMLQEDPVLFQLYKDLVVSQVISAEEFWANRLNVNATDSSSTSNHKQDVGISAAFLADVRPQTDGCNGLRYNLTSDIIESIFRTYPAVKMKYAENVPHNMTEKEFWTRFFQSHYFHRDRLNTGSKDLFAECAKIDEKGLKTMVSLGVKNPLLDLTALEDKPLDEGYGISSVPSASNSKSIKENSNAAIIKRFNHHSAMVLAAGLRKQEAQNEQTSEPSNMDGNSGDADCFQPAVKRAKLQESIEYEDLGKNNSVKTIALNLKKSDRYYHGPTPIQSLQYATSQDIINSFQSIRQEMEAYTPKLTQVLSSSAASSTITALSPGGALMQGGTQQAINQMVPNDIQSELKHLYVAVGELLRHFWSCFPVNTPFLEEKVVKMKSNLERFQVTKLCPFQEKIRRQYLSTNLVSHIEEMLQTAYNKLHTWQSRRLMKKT
UniProt Q13322, sequence (Q13322 whole entry, looked up): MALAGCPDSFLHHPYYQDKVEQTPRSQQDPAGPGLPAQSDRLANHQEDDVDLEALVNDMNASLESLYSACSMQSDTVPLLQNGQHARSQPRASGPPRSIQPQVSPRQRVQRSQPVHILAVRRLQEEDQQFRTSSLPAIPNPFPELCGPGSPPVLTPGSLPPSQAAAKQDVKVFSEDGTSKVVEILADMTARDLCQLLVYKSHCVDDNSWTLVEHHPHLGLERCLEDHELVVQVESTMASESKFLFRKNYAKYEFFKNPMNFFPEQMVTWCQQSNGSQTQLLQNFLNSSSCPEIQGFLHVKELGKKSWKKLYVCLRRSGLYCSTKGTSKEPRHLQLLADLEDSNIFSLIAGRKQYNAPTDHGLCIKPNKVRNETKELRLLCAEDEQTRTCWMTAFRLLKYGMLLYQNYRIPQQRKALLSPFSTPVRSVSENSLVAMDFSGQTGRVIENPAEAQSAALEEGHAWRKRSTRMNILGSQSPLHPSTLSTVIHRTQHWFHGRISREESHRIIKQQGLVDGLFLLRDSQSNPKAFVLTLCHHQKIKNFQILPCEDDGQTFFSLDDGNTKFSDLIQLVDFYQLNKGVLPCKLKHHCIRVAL
UniProt Q9NWZ3, sequence (Q9NWZ3 whole entry, looked up): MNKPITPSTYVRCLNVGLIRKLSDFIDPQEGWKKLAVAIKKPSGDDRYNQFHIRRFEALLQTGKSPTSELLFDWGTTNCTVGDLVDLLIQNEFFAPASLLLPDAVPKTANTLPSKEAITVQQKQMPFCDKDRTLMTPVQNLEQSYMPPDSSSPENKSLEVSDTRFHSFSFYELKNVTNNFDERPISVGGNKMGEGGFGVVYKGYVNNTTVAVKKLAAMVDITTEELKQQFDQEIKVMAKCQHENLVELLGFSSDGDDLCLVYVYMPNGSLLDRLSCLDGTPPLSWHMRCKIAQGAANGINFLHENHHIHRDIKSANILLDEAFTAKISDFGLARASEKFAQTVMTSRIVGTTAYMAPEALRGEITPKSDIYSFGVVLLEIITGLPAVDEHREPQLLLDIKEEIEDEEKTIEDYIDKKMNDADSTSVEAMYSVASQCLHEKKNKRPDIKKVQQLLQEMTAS
UniProt Q9NPR9, sequence (Q9NPR9 whole entry, looked up): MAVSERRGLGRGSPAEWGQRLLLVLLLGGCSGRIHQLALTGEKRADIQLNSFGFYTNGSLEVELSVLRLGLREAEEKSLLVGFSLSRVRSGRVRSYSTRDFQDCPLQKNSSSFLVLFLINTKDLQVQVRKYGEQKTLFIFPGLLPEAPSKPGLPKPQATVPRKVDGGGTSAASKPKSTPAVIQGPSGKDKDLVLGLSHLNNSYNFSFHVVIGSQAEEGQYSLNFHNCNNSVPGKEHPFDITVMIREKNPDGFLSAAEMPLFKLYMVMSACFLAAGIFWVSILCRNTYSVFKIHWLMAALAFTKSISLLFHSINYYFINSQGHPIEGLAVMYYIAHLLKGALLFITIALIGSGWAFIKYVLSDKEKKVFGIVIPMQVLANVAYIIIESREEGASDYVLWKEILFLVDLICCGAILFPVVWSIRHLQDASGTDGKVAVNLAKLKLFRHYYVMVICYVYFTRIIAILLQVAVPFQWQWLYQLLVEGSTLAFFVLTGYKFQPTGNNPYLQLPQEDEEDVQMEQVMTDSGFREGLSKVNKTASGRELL

Target | log2 fold change (vemurafenib) | log2 fold change [1] | log2 fold change (barasertib) | log2 fold change [2] | log2 fold change (volasertib) | log2 fold change [3] | log2 fold change [4] | log2 fold change [5] | log2 fold change (saracatinib) | log2 fold change (sotrastaurin) | log2 fold change (alvocidib) | log2 fold change (Tubastatin A) | log2 fold change [6] | log2 fold change (defactinib) | log2 fold change [7] | log2 fold change (encorafenib) | log2 fold change [8] | log2 fold change (alisertib) | log2 fold change [9] | log2 fold change (gefitinib)
H4C1 (UniProt P62805) | -0.013 | 0.087 | 0.079 | -0.055 | 0.027 | 0.079 | 0.268 | -0.01 | -0.094 | -0.059 | -0.101 | 0.373 (active) | -0.023 | -0.02 | 0.569 (active) | 0.038 | 0.051 | 0.018 | 0.012 | -0.008
IMPDH2 (UniProt P12268) | 0.015 | 0.009 | -0.056 | -0.015 | 0.012 | 0.039 | 0.11 | 0.01 | -0.001 | -0.005 | 0.026 | -0.226 (active) | 0.013 | 0.03 | 0.017 | 0.021 | -0.501 (active) | 0.029 | -0.015 | -0.023
HNRNPM (UniProt P52272) | -0.017 | -0.013 | 0.079 | 0.027 | -0.107 | 0.046 | -0.017 | -0.01 | 0.055 | 0.024 | -0.01 | -0.096 | 0.022 | 0.045 | -0.067 | 0.166 | -0.035 | 0.069 | 0.037 | 0.012
GNL3 (UniProt Q9BVP2) | 0.051 | 0.041 | 0.032 | -0.078 | 0.004 | -0.07 | 0.129 | -0.066 | 0.004 | 0.013 | 0.023 | 0.008 | 0.055 | -0.002 | 0.038 | 0.014 | 0.252 (active) | -0.006 | 0.033 | -0.029
GRB10 (UniProt Q13322) | 0.001 | 0.051 | 0.054 | -0.054 | -0.103 | 0.012 | -0.023 | 0.016 | -0.082 | 0.028 | -0.061 | -0.226 | 0.015 | 0.003 | 0.02 | 0.065 | 0.01 | 0 | -0.02 | -0.043
GPR108 (UniProt Q9NPR9) | 0.001 | -0.059 | -0.03 | 0.01 | 0.03 | 0.031 | 0.057 | 0.01 | 0.092 | 0.019 | -0.068 | -0.034 | 0.075 | 0 | 0.014 | 0.11 | -0.066 | 0.001 | 0.047 | 0.002
HSPA8 (UniProt P11142) | -0.024 | 0.003 | -0.035 | -0.031 | -0.003 | 0.002 | -0.005 | 0.014 | -0.001 | 0.004 | 0.005 | 0.056 | -0.036 | -0.003 | -0.019 | -0.004 | 0.009 | 0.002 | -0.004 | 0.008
HMGN4 (UniProt O00479) | -0.015 | 0.016 | -0.003 | 0.453 | 0.003 | 0.022 | 1.29 (active) | -0.595 | -0.173 | -0.099 | 0.581 | -0.001 | 0.01 | 0.122 | 0.235 | -0.072 | -0.046 | -0.074 | -0.036 | 0.111
HMGA1 (UniProt P17096) | 0.023 | -0.011 | -0.05 | 0.051 | 0.02 | -0.04 | -0.323 (active) | 0.131 | -0.001 | 0.012 | -0.108 | 0.066 | -0.001 | -0.007 | 0.023 | -0.005 | -0.018 | 0.046 | 0.011 | -0.027
HMGB2 (UniProt P26583) | 0.003 | 0.017 | -0.019 | 0.037 | 0.014 | 0.018 | 0.283 (active) | -0.273 (active) | 0.007 | -0.04 | 0.134 | 0.027 | 0.023 | 0.003 | 0.016 | -0.006 | -0.081 | -0.044 | -0.022 | -0.028
HDAC2 (UniProt Q92769) | -0.025 | 0.035 | 0.009 | -0.012 | -0.009 | 0.002 | -0.052 | 0.055 | 0.02 | -0.024 | -0.01 | -0.012 | -0.007 | 0.006 | 0.003 | -0.006 | 0.007 | 0.002 | 0 | 0.013
GTF3C3 (UniProt Q9Y5Q9) | 0.062 | 0.06 | 0.01 | -0.088 | -0.014 | 0.003 | -0.158 | 0.005 | 0.049 | -0.013 | -0.018 | -0.147 | 0.043 | -0.007 | 0.04 | -0.001 | 0.065 | -0.006 | 0.02 | -0.006
GLUD2 (UniProt P49448) | 0.177 | -0.042 | -0.069 | 0.02 | -0.145 | -0.031 | -0.024 | 0.046 | 0.007 | -0.039 | -0.029 | 0.12 | 0.053 | 0.061 | 0.02 | 0.066 | 0.115 | -0.06 | -0.021 | 0.036
IRAK4 (UniProt Q9NWZ3) | -0.028 | -0.005 | 0.107 | -0.085 | -0.022 | 0.063 | 0.001 | 0.19 | 0.045 | -0.022 | 0.01 | -0.083 | 0.261 (active) | 0.145 | -0.018 | -0.032 | 0.032 | 0.006 | 0.111 | 0.045
HMGCL (UniProt P35914) | -0.017 | 0.01 | 0.027 | 0.037 | 0.014 | 0.037 | 0.05 | -0.02 | -0.013 | -0.01 | 0.013 | -0.012 | -0.015 | 0.059 | 0.055 | 0.032 | -0.102 | -0.031 | -0.016 | -0.021
GTF2H1 (UniProt P32780) | 0.013 | 0.014 | 0.014 | -0.021 | -0.028 | -0.028 | -0.042 | -0.075 | 0.018 | -0.012 | -0.053 | -0.023 | 0.05 | 0.041 | 0.031 | -0.004 | -0.059 | 0.065 | -0.021 | -0.015

From the supplement of paper PMC10849652
